Results: PubChem BioAssay (EPA / NIEHS)
Active and inactive are the calls of the source. How the source made its calls: active means hit-call score of the fitted dose curve at least 0.9, where 1 is the maximum; inactive means score below 0.9.

Assay: ATG_M_32_CIS: Attagene CIS-FACTORIAL HepG2 Assay for M32 Transcription Factor (Internal Marker) (AID 2282949);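 further: background control marker of the multiplexed CIS panel rather than a real target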
Details: HepG2 Attagene cis-factorial M32 reporter, mRNA; actives raise or lower the signal
Summary of the method: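 Following 24 h chemical exposure of HepG2 cells transiently expressing cis-promoter reporter constructs, reporter transcript levels were determined by RT-PCR with fluorescent labelling and capillary electrophoresis, then fitted bidirectionally against DMSO.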

outcome, inactive:
CNC(=C[N+](=O)[O-])NCCSCc1csc(CN(C)C)n1, O=C1CCCCCCCCCCCCCC1, CCCC(=O)OC/C=C(\C)CCC=C(C)C, CCCCCCC(O)CCCCCCCCCCC(=O)OC (stereo not drawn), COC(=O)c1ccccc1, O=C(O)/C=C/C(=O)O, O=S(=O)(O)c1cccc2ccccc12, C/C=C(\C)C(=O)OCC/C=C\CC, CC/C=C\CC/C=C/C(OCC)OCC, C=CCOCC(CC)(CO)COCC=C, CN1CCCC1, CCO[Si](CCCN)(OCC)OCC, CCCCCCC1CCC(=O)O1 (stereo not drawn), O=[N+]([O-])c1ccccc1C(F)(F)F, CCC(=O)OCc1ccc(OC)cc1, CCc1cc(C(N)=S)ccn1, CCC(C)=NO, COc1cccc(OC)c1C(=O)O, C=C1CC[C@H]2C[C@@H]1C2(C)C, CCCCCC1CCCC(=O)O1 (stereo not drawn), COC(=O)[C@]1(C)CCC[C@@]2(C)[C@H]1CC=C1C=C(C(C)C)CC[C@@H]12, Cc1cc2nc3c(=O)[nH]c(=O)nc-3n(C[C@H](O)[C@H](O)[C@H](O)CO)c2cc1C, Cc1cc(-n2nc3ccc(Cl)cc3n2)c(O)c(C(C)(C)C)c1, O=C(OCc1ccccc1)c1ccccc1, CCCCCCC1CCCC(=O)O1 (stereo not drawn), c1ccc(CNc2ncnc3nc[nH]c23)cc1, NC(=O)c1ccc(N)cc1, CC(=O)Nc1c(I)c(NC(C)=O)c(I)c(C(=O)O)c1I, CC(C)=CCOC(=O)c1ccccc1, CC(C)(C)NC(=O)[C@@H]1CN(Cc2cccnc2)CCN1C[C@@H](O)C[C@@H](Cc1ccccc1)C(=O)N[C@H]1c2ccccc2C[C@H]1O, Oc1cccc2ccccc12, C=CN1CCCCCC1=O, Oc1ccc(Oc2ccccc2)cc1, CC(=O)CCc1ccccc1, CNC[C@H](O)[C@@H](O)[C@H](O)[C@H](O)CO, CN(C)c1ccc(C(c2ccccc2)c2ccc(N(C)C)cc2)cc1, c1ccc2c(c1)Oc1ccccc1S2, CCCCCC[C@@H](O)C/C=C\CCCCCCCC(=O)O, CC[N+](CC)(CC(=O)Nc1c(C)cccc1C)Cc1ccccc1 (tested in a mixture with another compound)

Assay: ATG_M_06_CIS: Attagene CIS-FACTORIAL HepG2 Assay for M06 Transcription Factor (Internal Marker) (AID 2282950)
Details: HepG2 Attagene CIS-FACTORIAL M06 internal marker reporter; actives raise or lower the signal
Summary of the method: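 Internal background marker within multiplexed cis-reporter HepG2 system. Cells transiently transfected, dosed 24 h; reporter mRNA measured by RT-PCR, HpaI digestion and capillary electrophoresis. Bidirectional fit relative to DMSO.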

outcome, inactive:
CNC(=C[N+](=O)[O-])NCCSCc1csc(CN(C)C)n1, O=C1CCCCCCCCCCCCCC1, CCCC(=O)OC/C=C(\C)CCC=C(C)C, CCCCCCC(O)CCCCCCCCCCC(=O)OC (stereo not drawn), COC(=O)c1ccccc1, O=C(O)/C=C/C(=O)O, O=S(=O)(O)c1cccc2ccccc12, C/C=C(\C)C(=O)OCC/C=C\CC, CC/C=C\CC/C=C/C(OCC)OCC, C=CCOCC(CC)(CO)COCC=C, CN1CCCC1, CCO[Si](CCCN)(OCC)OCC, CCCCCCC1CCC(=O)O1 (stereo not drawn), O=[N+]([O-])c1ccccc1C(F)(F)F, CCC(=O)OCc1ccc(OC)cc1, CCc1cc(C(N)=S)ccn1, CCC(C)=NO, COc1cccc(OC)c1C(=O)O, C=C1CC[C@H]2C[C@@H]1C2(C)C, CCCCCC1CCCC(=O)O1 (stereo not drawn), COC(=O)[C@]1(C)CCC[C@@]2(C)[C@H]1CC=C1C=C(C(C)C)CC[C@@H]12, Cc1cc2nc3c(=O)[nH]c(=O)nc-3n(C[C@H](O)[C@H](O)[C@H](O)CO)c2cc1C, Cc1cc(-n2nc3ccc(Cl)cc3n2)c(O)c(C(C)(C)C)c1, O=C(OCc1ccccc1)c1ccccc1, CCCCCCC1CCCC(=O)O1 (stereo not drawn), c1ccc(CNc2ncnc3nc[nH]c23)cc1, NC(=O)c1ccc(N)cc1, CC(=O)Nc1c(I)c(NC(C)=O)c(I)c(C(=O)O)c1I, CC(C)=CCOC(=O)c1ccccc1, CC(C)(C)NC(=O)[C@@H]1CN(Cc2cccnc2)CCN1C[C@@H](O)C[C@@H](Cc1ccccc1)C(=O)N[C@H]1c2ccccc2C[C@H]1O, Oc1cccc2ccccc12, C=CN1CCCCCC1=O, Oc1ccc(Oc2ccccc2)cc1, CC(=O)CCc1ccccc1, CNC[C@H](O)[C@@H](O)[C@H](O)[C@H](O)CO, CN(C)c1ccc(C(c2ccccc2)c2ccc(N(C)C)cc2)cc1, c1ccc2c(c1)Oc1ccccc1S2, CCCCCC[C@@H](O)C/C=C\CCCCCCCC(=O)O, CC[N+](CC)(CC(=O)Nc1c(C)cccc1C)Cc1ccccc1 (tested in a mixture with another compound)
